Eight compounds from PubChem BioAssay (Tox21) can be followed below.

Assay [1] in a line: qHTS assay to test for compound auto fluorescence at 535 nm (green) in HEK293 cells (AID 720680). (qHTS replaces the single test concentration by a dilution series.)
Assay [2] can be described thus: qHTS assay to test for compound auto fluorescence at 460 nm (blue) in HEK293 cell free culture (AID 720681). The gist of the method:
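Compounds were added to cell-free DMEM with 10% FBS and fluorescence read directly. The blue channel used 405 nm excitation and 460 nm emission, with triamterene as the reference fluorophore.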

Assay [3] can be described thus: qHTS assay to test for compound auto fluorescence at 535 nm (green) in HEK293 cell free culture (AID 720682). In a few lines: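 Steps: dispense DMEM/10% FBS into empty wells; pin in compound or DMSO; measure fluorescence at 485/535 nm. Values are fluorescein equivalents.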
A short description of assay [4]: qHTS assay to test for compound auto fluorescence at 590 nm (red) in HEK293 cell free culture (AID 720683). The gist of the method: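 Cell-free wells of DMEM with 10% FBS received compound, and intrinsic fluorescence was read at excitation/emission 540/590 nm. Values expressed as equivalence to Rose Bengal sodium.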
Assay [5] in a line: qHTS assay to test for compound auto fluorescence at 590 nm (red) in HepG2 cell free culture (AID 720684). The gist of the method:
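Compound was pinned into wells holding MEM with 10% FBS and no cells, and red fluorescence was read at Ex/Em 540/590 nm. Signal is expressed as auto fluorescence equivalency relative to Rose Bengal sodium.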

Assay [6] in a line: qHTS assay to test for compound auto fluorescence at 460 nm (blue) in HepG2 cell free culture (AID 720685). The gist of the method:
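Compound (23 nL) or DMSO pinned into cell-free MEM with 10% FBS; blue fluorescence read at 405/460 nm excitation/emission, expressed as auto-fluorescence equivalency to triamterene.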

Assay [7] is described as follows: qHTS assay to test for compound auto fluorescence at 535 nm (green) in HepG2 cell free culture (AID 720686).
Assay [8] has as its target Glucocorticoid receptor (Homo sapiens) (UniProt P04150). Kind of assay: qHTS assay to identify small molecule agonists of the glucocorticoid receptor (GR) signaling pathway (AID 720691; active means well fitted activation curve with a large enough effect in the signal ratio in the repeat runs, not every such curve was filed as active; the % refers to the signal ratio). Conditions: GR-bla HeLa, beta-lactamase reporter ratio, 18 h; activation: at 62.4 µM (top of the series). In a few lines:
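GR-bla HeLa cells carrying a GRE-driven beta-lactamase reporter, exposed to compounds for 18 h at 37 C. Reporter activation read as fluorescence after 2 h with LiveBLAzer B/G FRET substrate at room temperature.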

Assay [9] can be described thus: qHTS assay to identify small molecule antagonists of the glucocorticoid receptor (GR) signaling pathway - cell viability counter screen (AID 720693). Further: nearly all actives have a fitted effect of over 55% in size. Further: potency means the concentration at half of the fitted maximal effect.
The nature of assay [10]: qHTS assay for identifying genotoxic compounds that show differential cytotoxicity against isogenic chicken DT40 cell lines with known DNA damage response pathways - wild type cell line (AID 743012). Further: nearly all actives have a fitted effect of over 60% in size. Further: potency means the concentration at half of the fitted maximal effect. In a few lines:
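Wild-type DT40 cells (300/well) exposed to compounds for 40 hours at 37 C/5% CO2. Viability read by CellTiter-Glo luminescence after 30 min at room temperature.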

The nature of assay [11]: qHTS assay for identifying genotoxic compounds that show differential cytotoxicity against isogenic chicken DT40 cell lines with known DNA damage response pathways - Rev3 mutant cell line (AID 743014). Further: nearly all actives have a fitted effect of over 55% in size. Further: potency means the concentration at half of the fitted maximal effect.
Assay [12] is described as follows: qHTS assay for identifying genotoxic compounds that show differential cytotoxicity against isogenic chicken DT40 cell lines with known DNA damage response pathways - Rad54/Ku70 mutant cell line (AID 743015). Further: nearly all actives have a fitted effect of over 60% in size. Further: potency means the concentration at half of the fitted maximal effect.
A short description of assay [13]: qHTS assay to identify small molecule antagonists of the androgen receptor (AR) signaling pathway - cell viability counter screen (AID 743033; further: nearly all actives have a fitted effect of over 45% in size; further: potency means the concentration at half of the fitted maximal effect).
Assay [14] in a line: qHTS assay to identify small molecule antagonists of the androgen receptor (AR) signaling pathway using the MDA cell line - cell viability counter screen (AID 743041; further: nearly all actives have a fitted effect of over 45% in size; further: potency means the concentration at half of the fitted maximal effect). The gist of the method: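 MDA-kb2 AR-luc cells (MMTV-luciferase, AR/GR responsive) treated with compounds plus R1881 agonist for 16 h at 37C. CellTiter-Fluor added at 15.5 h; fluorescence read after 30 min in the same wells.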

Assay [15] has as its target Glucocorticoid receptor (Homo sapiens) (UniProt P04150). Briefly: qHTS assay to identify small molecule antagonists of the glucocorticoid receptor (GR) signaling pathway (AID 720692; active means well fitted inhibition curve with a large enough effect in the signal ratio in the repeat runs, not every such curve was filed as active; the % refers to the signal ratio; further: potency means the concentration at half of the fitted maximal effect). The gist of the method: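 GR-bla HeLa cells carrying a GRE-driven beta-lactamase reporter received compound after 4 h plating, then dexamethasone (5 nM final). After 18 h at 37C, the FRET substrate was loaded for 2 h at room temperature and fluorescence read.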

Assay [16] in a line: qHTS assay to test for compound auto fluorescence at 460 nm (blue) in HepG2 cells (AID 720687). In a few lines: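 HepG2 cells in MEM with 10% FBS, attached overnight at 37 C, were exposed to compound or DMSO for 1 hr at 37 C, 5% CO2. Blue fluorescence was read at 405/460 nm, with triamterene as reference fluorophore.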
In assay [17] the target is Androgen receptor (Homo sapiens) (UniProt P10275). Kind of assay: qHTS assay to identify small molecule agonists of the androgen receptor (AR) signaling pathway using the MDA cell line (AID 743040; further: nearly all actives have a fitted effect of over 20% in size). In a few lines: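 MDA-kb2 breast carcinoma cells carrying MMTV-luciferase (responsive to AR and GR), plated 5 h then treated 16 h with compounds at 37C, 0% CO2. Read-out was ONE-Glo luminescence after 30 min at room temperature.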

The target is the same in assay [18]. Briefly: qHTS assay to identify small molecule antagonists of the androgen receptor (AR) signaling pathway using the MDA cell line (AID 743042; further: nearly all actives have a fitted effect of over 55% in size; further: potency means the concentration at half of the fitted maximal effect). In a few lines:
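MDA-kb2 breast carcinoma cells carrying MMTV-luciferase (AR/GR responsive) were co-treated with compounds and the agonist R1881 for 16 h at 37C. Inhibition read as ONE-Glo luminescence; CellTiter-Fluor fluorescence measured in parallel for cytotoxicity.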

Assay [19] has the same target. Kind of assay: qHTS assay to identify small molecule antagonists of the androgen receptor (AR) signaling pathway (AID 743035; active means well fitted inhibition curve with a large enough effect in the signal ratio in the repeat runs, not every such curve was filed as active; the % refers to the signal ratio; further: potency means the concentration at half of the fitted maximal effect). The gist of the method:
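HEK293 cells stably carrying UAS-beta-lactamase reporter, 2,000/well, given compounds plus R1881 agonist and incubated 16 h at 37C. LiveBLAzer B/G FRET substrate then added for 2 h at room temperature before fluorescence reading.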

For assay [20] the target is unchanged. Kind of assay: qHTS assay to identify small molecule agonists of the androgen receptor (AR) signaling pathway (AID 743036; active means well fitted activation curve with a large enough effect in the signal ratio in the repeat runs, with a control signal flat, not every such curve was filed as active; the % refers to the signal ratio). In a few lines: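 Reporter line: GeneBLAzer AR-UAS-bla-GripTite (HEK293). Steps: plate cells, 4 h rest, add compounds, 16 h at 37C, add LiveBLAzer B/G substrate, 2 h at RT, read fluorescence.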

Each structure is given as a SMILES string. Values joined by “and” are separate entries in the source; they are usually repeats but may differ in a detail not shown here. Equal values may be shown once. Results filed as inconclusive are left out. Active and inactive are the calls of the source. Unless noted, the call rests on the fitted dose curve; in most records, active means well fitted curve in the direction sought with a large enough effect in the repeat runs; inconclusive means weak or mixed curves; inactive means no such curve, though single readings can be large; an effect the other way counts as inactive or inconclusive.

Chain of Androgen receptor (Homo sapiens) (P10275 whole entry, looked up): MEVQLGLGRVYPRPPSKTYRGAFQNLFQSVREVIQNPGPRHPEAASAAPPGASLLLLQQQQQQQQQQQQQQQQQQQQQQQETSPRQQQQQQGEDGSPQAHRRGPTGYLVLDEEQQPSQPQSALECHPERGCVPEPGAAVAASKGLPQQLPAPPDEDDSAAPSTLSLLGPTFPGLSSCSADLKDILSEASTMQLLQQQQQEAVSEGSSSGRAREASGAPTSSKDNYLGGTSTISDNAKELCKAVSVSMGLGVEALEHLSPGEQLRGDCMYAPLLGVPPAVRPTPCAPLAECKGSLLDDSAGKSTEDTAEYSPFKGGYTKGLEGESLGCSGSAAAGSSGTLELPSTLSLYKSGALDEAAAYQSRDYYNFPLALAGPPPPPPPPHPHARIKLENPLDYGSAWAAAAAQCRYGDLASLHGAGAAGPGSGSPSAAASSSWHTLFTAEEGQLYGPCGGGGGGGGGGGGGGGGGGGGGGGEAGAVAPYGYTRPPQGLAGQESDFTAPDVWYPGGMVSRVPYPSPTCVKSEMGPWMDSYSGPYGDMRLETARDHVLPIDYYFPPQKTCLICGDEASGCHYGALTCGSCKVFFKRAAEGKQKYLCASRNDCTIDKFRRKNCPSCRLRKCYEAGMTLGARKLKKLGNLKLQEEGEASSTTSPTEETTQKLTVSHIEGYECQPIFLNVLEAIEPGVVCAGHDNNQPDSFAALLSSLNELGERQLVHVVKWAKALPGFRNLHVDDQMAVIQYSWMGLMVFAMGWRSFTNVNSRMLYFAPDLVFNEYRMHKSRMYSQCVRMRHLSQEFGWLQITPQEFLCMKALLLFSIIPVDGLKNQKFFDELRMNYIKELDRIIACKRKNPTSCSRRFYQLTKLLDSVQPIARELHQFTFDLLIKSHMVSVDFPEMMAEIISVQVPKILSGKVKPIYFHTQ
Chain of Glucocorticoid receptor (Homo sapiens) (P04150 whole entry, looked up): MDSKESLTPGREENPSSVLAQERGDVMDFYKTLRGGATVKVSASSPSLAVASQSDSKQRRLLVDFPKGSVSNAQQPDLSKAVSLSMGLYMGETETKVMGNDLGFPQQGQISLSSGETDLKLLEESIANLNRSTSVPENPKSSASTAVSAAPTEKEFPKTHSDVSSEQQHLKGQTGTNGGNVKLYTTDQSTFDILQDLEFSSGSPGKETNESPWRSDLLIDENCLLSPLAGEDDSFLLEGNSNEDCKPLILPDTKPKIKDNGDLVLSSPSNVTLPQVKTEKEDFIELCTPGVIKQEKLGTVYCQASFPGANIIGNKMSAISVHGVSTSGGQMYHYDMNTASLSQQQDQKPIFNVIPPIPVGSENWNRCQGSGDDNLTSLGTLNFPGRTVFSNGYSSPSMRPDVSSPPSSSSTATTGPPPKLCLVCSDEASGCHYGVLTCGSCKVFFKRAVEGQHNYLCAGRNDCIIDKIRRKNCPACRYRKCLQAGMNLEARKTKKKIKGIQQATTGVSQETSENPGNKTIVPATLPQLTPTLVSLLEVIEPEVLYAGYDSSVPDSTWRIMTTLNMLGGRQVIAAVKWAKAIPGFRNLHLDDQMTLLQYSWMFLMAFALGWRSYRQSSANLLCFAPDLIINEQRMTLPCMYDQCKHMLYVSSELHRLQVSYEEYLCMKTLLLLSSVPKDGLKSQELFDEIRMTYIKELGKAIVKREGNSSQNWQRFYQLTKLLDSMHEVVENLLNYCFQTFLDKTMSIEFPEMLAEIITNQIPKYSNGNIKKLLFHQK

Regarding `OCl`, the outcome in [1], in assay [3], in assay [4] and in assay [5] was inactive. Also, the Potency entry in assay [2], in assay [6], in [7], in assay [8], in [9] and in assay [10] was “inactive” throughout. Moreover, the Potency result in assay [11], in assay [12], in assay [13] and in [14] was “inactive” throughout.

As for `O=C(O)c1cc(O)c2c(c1)[C@H]([C@H]1c3cc(C(=O)O)cc(O)c3C(=O)c3c(O[C@@H]4O[C@H](CO)[C@@H](O)[C@H](O)[C@H]4O)cccc31)c1cccc(O[C@@H]3O[C@H](CO)[C@@H](O)[C@H](O)[C@H]3O)c1C2=O`, the result in assay [1], in assay [3], in assay [4] and in assay [5] was inactive. The Potency entry in assay [2], in [6], in [7], in assay [8], in assay [15] and in assay [9] was “inactive” in each case. Also, the Potency result in [10], in assay [11], in [12] and in assay [14] was “inactive” throughout.

For the compound `O=[N+]([O-])c1ccc(O)c2ncccc12`, the result in assay [1], in assay [3], in assay [4] and in assay [5] was inactive. Further, the Potency result in assay [2], in assay [6], in [7], in assay [16] and in [9] was “inactive” each time. Moreover, the Potency in assay [10] was 2.98 µM (active); in [12], 5.31 µM (active); in assay [13], 10700 nM (active); in assay [14], 11900 nM (active).

Take `CN1C(=O)C[C@@H](C(=O)N[C@@H](Cc2cnc[nH]2)C(=O)N2CCC[C@H]2C(N)=O)NC1=O`: the result in assay [1], in assay [3], in assay [4] and in assay [5] was inactive. Further, the Potency entry in assay [2], in [6], in assay [7], in assay [16], in assay [9] and in [10] was “inactive” throughout. The Potency entry in assay [11], in [12] and in assay [14] was “inactive” each time.

Regarding `CN1CC[C@H](c2c(O)cc(O)c3c(=O)cc(-c4ccccc4Cl)oc23)[C@H](O)C1`, the call in assay [1], in [3], in [4] and in [5] was inactive. The Potency result in [2], in assay [6], in assay [7], in [17] and in assay [14] was “inactive” in each case. Moreover, the Potency in [15] is 674 nM (active); in assay [9], 601 nM (active); in [10], 0.106 µM (active); in assay [11], 150 nM (active); in assay [12], 0.15 µM (active); in assay [18], 106 nM (active).

With `CO[C@H]1C[C@@H]2CC[C@@H](C)[C@@](O)(O2)C(=O)C(=O)N2CCCC[C@H]2C(=O)O[C@H]([C@H](C)C[C@@H]2CC[C@@H](O)[C@H](OC)C2)CC(=O)[C@H](C)C=C(C)[C@@H](O)[C@@H](OC)C(=O)[C@H](C)C[C@H](C)/C=C/C=CC=C1C`, the result in assay [1], in assay [3], in assay [4] and in assay [5] was inactive. Moreover, the Potency entry in [2], in assay [6], in [7], in assay [16], in assay [13] and in assay [17] was “inactive” in each case. In addition, the Potency is 2.4 nM (active) and 3 nM (active) in assay [10]; 2.7 nM (active) and 2.4 nM (active) in assay [11]; 3.3 nM (active) and 5.3 nM (active) in assay [12]; 10.7 µM (active) and 26.8 µM (active) in assay [19]; 29800 nM (active) in assay [14]; 21.1 µM (active) and 23.7 µM (active) in [18].

For the compound `CC12CCC(C1)C(C)(C)C2=O` (stereo unspecified), the compound was called inactive in assay [1], in assay [3], in assay [4] and in assay [5]. Also, the Potency entry in assay [2], in assay [6], in assay [7], in assay [9], in [10] and in assay [11] was “inactive” throughout. Further, the Potency entry in [19], in assay [20], in [17], in assay [14] and in [18] was “inactive” in each case.

`CO/N=C(\C(=O)N[C@@H]1C(=O)N2C(C(=O)O)=C(CSc3cnns3)CS[C@H]12)c1csc(N)n1`: the result in assay [1], in assay [3], in [4] and in [5] was inactive. Also, the Potency entry in assay [2], in [7], in [16], in [8], in assay [15] and in [9] was “inactive” in each case. In addition, the Potency entry in assay [10], in assay [13], in [20], in [17], in assay [14] and in [18] was “inactive” each time.
